# Laboratory results taken from PubChem BioAssay (Tox21).
# Records with an inconclusive call do not appear. Unmarked numbers belong to inactive results. The call rests on the fitted dose curve; in most records, active means well fitted cell-killing curve with a large enough effect in the repeat runs; inconclusive means weak or mixed curves, or effect the other way; inactive means flat fitted curve, though single readings scatter.
# Assay: qHTS assay to identify small molecule agonists of the TGF-beta/Smad signaling pathway - cell viability counter screen (AID 1346829); further: top concentration of the series differs between compounds; nearly all actives have a fitted effect of over 45% in size
# Settings: SBE-bla HEK293T viability, CellTiter-Glo luminescence, 5 h; series mostly up to 76.8 µM; activity change, negative = cytotoxicity: at the top concentration
# Description: National Center for Advancing Translational Sciences [NCATS]
# NIH Chemical Genomics Center [NCGC]
# U.S. Environmental Protection Agency [EPA]
# National Institutes of Environmental Health Sciences [NIEHS]
# National Toxicology Program [NTP]
# U.S. Food and Drug Administration [FDA]
# Transforming growth factor beta (TGF-beta) superfamily consists of a large number of structurally related dimeric proteins that act as hormones or local mediators in regulating a wide range of biological functions. This superfamily includes TGF-betas themselves, the bone morphogenetic proteins (BMPs) and the activins. These ligands induce oligomerization of serine/threonine receptor kinases and phosphorylate the cytoplasmic signaling molecules of Smad protein family. CellSensor SBE-bla HEK 293T cell line (Life Technologies, Carlsbad, CA), responsive to TGF-beta was used to screen Tox21 10K compound library for identification of agonists/antagonists of the Smad signaling pathway. This cell line contains a beta-lactamase reporter gene under control of the Smad binding element (SBE) stably integrated into HEK 293T cells. Also cytotoxicity of the compounds was tested in parallel by measuring the cell viability using CellTiter-Glo assay system in the same wells.
# Tox21 Assay Protocol Summary:
# SBE-bla HEK 293T cells were dispensed at 4,000/well in 6 uL of assay medium into black wall/clear-bottom 1536-well plates using a Multidrop Combi (ThermoFisher Scientific, Waltham, MA) dispenser. After the assay plates were incubated at 37 C and 5% CO2 for an overnight, 23 nL of compounds dissolved in DMSO, positive controls or DMSO only was transferred to the assay plate by a Pintool station (Kalypsys, San Diego, CA). The assay plates were incubated at 37 C and 5% CO2 for 5 hr. One uL of LiveBLAzer B/G FRET substrate (Life Technologies) was added using a Flying Reagent Dispenser (FRD, Aurora Discovery, San Diego, CA) and the plates were incubated at room temperature for 2 hr. Fluorescence intensity (405 nm excitation, 460 nm and 530 nm emissions) was measured using an Envision plate reader (PerkinElmer, Shelton, CT). For cytotoxicity read, 4 uL of CellTiter-Glo reagent (Promega Corporation, Madison, WI) was added to each well of the assay plates using FRD. After 30min incubation at room temperature, the luminescence intensity was measured using ViewLux plate reader (PerkinElmer).
# On the % scale 0 is the no-effect control and ±100 the full control effect.
row,SMILES,"activity change, negative = cytotoxicity"
1,C=CCn1c(=O)n([C@@H]2O[C@H](CO)[C@@H](O)[C@H]2O)c2nc(N)[nH]c(=O)c21,6.12% [at 35.3 µM]
2,OCC(O)[C@@H](O)[C@H](O)[C@H](O)CO[C@H]1O[C@H](CO)[C@@H](O)[C@H](O)[C@H]1O (stereo not given in full),-0.65%
3,NCCN1CCNC1=O,-5.85%
4,NC(=O)Nc1nc2ccccc2[nH]1,-1.03%
5,O=Cc1ccccc1[N+](=O)[O-],-0.832%
6,O=C(CCOCCOCCOCCOCCC(=O)Nc1c(I)cc(I)c(C(=O)O)c1I)Nc1c(I)cc(I)c(C(=O)O)c1I,5.32% [at 35.3 µM]
7,CN(C)C(=O)Nc1ccccc1,-5.83%
8,CC1(C)SC(C)(C)SC(C)(C)S1,3.93%
9,CCCCCC[C@@H](CCC)C(=O)O,-10.4% [at 35.3 µM]
10,NC(N)=NS(=O)(=O)c1ccc(N)cc1,13.6% [at 35.3 µM]
11,O=[N+]([O-])c1ccc(CCO)cc1,6.44%
12,Nc1cc(C(Cl)=C(Cl)Cl)c(S(N)(=O)=O)cc1S(N)(=O)=O,-5.36% [at 35.3 µM]
13,CCC(=O)c1cccc(Cl)c1,8.07%
14,Cn1cnc2c(=O)[nH]c(N)nc21,-1.83%
15,O=C(O)/C=C/c1ccc(/C=C/C(=O)O)cc1,-7.91% [at 35.3 µM]
16,O=c1[nH]c2ccccc2c(=O)n1CCCl,11.5% [at 35.3 µM]
17,COC[C@H](c1ccc(C(F)(F)F)cc1)N1CCN(C2(C)CCN(C(=O)c3c(C)ncnc3C)CC2)C[C@H]1C,8.79% [at 35.3 µM]
18,Cc1ccccc1C(=O)O,5.48%
19,NC(=O)c1c(Cl)cccc1Cl,3.67%
20,COC(=O)C1=C(C)NC(C)=C(C(=O)OCC(C)=O)C1c1ccccc1[N+](=O)[O-] (stereo not given),0.918% [at 35.3 µM]

row,SMILES,"activity change, negative = cytotoxicity"
1,CN(C)C(=O)C(CCN1CCC(O)(c2ccc(Cl)cc2)CC1)(c1ccccc1)c1ccccc1,-11.4% [at 35.3 µM]
2,CC(=O)c1ccc(C)cc1,2.65%
3,CCCCN(CCO)CCO,-13.4%
4,NC(=O)CCCCC1CCSS1 (stereo not given),8.55% [at 35.3 µM]
5,OCCCCCCO,-0.997%
6,CC(=O)CCc1ccc(O)cc1,-10.1%
7,CC/C=C\C#N,9.88%
8,C=CCSCC1Nc2cc(Cl)c(S(N)(=O)=O)cc2S(=O)(=O)N1 (stereo not given),12.5% [at 35.3 µM]
9,Cc1ccc(Nc2ccc(O)c3c2C(=O)c2ccccc2C3=O)cc1,3.56%
10,CCC(C(=O)NC(N)=O)c1ccccc1 (stereo not given),0%
11,COC(=O)CCCCCCCCC(=O)OC,2.83%
12,C=C(C)C(=O)NCCC[N+](C)(C)C,16.6%
13,CCCCCCC(=O)OCC,-2.56%
14,CSc1nc(NC2CC2)nc(NC(C)(C)C)n1,1.5%
15,CC12CCC(CC1=O)C2(C)C (stereo not given),3.49%
16,CCCCCOC(=O)Nc1nc(=O)n([C@@H]2O[C@H](C)[C@@H](O)[C@H]2O)cc1F,-7.37% [at 35.3 µM]
17,C=CCOCC(O)CS(=O)(=O)O (stereo not given),16.8%
18,CC1=CC(C)C(C=O)C(C)C1 (stereo not given),-2.74%
19,C=CCOc1nc(OCC=C)nc(OCC=C)n1,-4.68%
20,CCCCCN(CCCCC)C(=O)C(CCC(=O)O)NC(=O)c1ccc(Cl)c(Cl)c1 (stereo not given),1.2% [at 35.3 µM]
